Our source for the binding signal values is paper PMC7862700, “An all-to-all approach to the identification of sequence-specific readers for epigenetic DNA modifications on cytosine”.

Assay in all cases: DAPPL (digital affinity profiling via proximity ligation, sequencing); 10 mM Tris-HCl pH 7.5, 50 mM NaCl, 1 mM DTT, 4% glycerol, room temperature, 30 min; GST-TFs on glutathione beads, 16-mer random dsDNA library, 0.1% formaldehyde crosslink after washing; high values mean tight binding
What all share (conditions): protein: recombinant; tags: N-terminal GST; dsDNA, one strand shown

The target of one test is T1, FLI1 (Homo sapiens, UniProt Q01543 1-452).
T1 sequence: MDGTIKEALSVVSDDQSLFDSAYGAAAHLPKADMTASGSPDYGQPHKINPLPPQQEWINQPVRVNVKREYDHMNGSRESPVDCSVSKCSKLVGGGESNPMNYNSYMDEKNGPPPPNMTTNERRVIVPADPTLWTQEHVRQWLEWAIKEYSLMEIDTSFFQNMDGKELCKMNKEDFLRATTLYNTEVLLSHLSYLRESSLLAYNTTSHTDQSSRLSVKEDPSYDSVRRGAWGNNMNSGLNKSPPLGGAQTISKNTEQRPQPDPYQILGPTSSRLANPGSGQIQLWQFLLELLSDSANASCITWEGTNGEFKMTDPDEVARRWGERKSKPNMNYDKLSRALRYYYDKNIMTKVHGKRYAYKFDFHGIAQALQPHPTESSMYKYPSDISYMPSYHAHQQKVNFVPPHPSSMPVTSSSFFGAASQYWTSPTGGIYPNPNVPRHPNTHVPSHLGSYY
In a few lines:
(§1)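 Yeast served to express human transcription factors as GST fusions, which were then captured on glutathione beads and labelled with DNA barcodes. Pooled with a tag-only sample, they were incubated with 200 nmole of a 16-mer random double-stranded DNA library for 30 min at room temperature in Tris/NaCl/DTT/glycerol buffer, washed, crosslinked with 0.1% formaldehyde, ligated by proximity, amplified by PCR and sequenced. Dividing each hexamer's read frequency for a factor by its frequency for the tag-only sample gives the binding signal.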

The next test deals with T2, ELK1 (Homo sapiens, UniProt P19419 1-428).
T2 sequence: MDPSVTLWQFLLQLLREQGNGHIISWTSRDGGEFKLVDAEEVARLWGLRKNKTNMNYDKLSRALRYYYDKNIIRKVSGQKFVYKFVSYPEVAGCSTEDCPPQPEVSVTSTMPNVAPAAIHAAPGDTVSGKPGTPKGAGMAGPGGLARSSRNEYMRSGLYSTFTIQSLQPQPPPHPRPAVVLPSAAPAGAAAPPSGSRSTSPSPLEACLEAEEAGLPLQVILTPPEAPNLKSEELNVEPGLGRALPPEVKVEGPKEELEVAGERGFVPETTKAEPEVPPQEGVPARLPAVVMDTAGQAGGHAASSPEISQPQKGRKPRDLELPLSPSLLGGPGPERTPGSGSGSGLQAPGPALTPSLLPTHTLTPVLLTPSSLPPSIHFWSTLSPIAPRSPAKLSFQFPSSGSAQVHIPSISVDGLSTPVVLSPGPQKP
Summed up:
as §1

The target of another test is T3, GABPA (Homo sapiens, UniProt Q06546 1-454).
T3 sequence: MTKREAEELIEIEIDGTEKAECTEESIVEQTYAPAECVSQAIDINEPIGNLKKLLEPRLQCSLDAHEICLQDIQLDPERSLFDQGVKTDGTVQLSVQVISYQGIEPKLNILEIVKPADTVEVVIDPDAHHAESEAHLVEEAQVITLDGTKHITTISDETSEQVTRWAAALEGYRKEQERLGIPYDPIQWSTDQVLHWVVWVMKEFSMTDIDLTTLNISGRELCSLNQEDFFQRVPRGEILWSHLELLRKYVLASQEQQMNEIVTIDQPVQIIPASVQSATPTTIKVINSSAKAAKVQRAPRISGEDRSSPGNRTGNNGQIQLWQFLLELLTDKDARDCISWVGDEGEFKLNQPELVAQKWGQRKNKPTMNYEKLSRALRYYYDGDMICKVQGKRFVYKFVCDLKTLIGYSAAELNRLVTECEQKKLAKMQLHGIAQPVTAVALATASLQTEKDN
In a few lines: as §1

The next test deals with T4, ERG (Homo sapiens, UniProt P11308 1-479).
T4 sequence: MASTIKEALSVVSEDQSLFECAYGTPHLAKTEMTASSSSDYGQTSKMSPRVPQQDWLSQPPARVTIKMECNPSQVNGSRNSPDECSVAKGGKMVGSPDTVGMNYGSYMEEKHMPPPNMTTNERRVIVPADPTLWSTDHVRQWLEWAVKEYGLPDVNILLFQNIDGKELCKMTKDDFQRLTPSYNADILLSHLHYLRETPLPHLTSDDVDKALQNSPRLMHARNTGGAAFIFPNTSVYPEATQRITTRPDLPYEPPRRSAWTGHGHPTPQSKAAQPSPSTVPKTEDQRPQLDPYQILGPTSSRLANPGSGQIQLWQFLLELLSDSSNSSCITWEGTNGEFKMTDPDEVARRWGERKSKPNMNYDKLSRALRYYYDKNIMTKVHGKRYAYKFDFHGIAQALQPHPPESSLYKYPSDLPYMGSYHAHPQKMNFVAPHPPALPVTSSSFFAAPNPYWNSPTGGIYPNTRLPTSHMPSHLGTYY
Summed up:
as §1

The next test has as its target ELF1 (Homo sapiens, UniProt P32519 1-619). Summed up: as §1
For the next test, the target named is T5, EHF (Homo sapiens, UniProt Q9NZC4 1-300).
T5 sequence: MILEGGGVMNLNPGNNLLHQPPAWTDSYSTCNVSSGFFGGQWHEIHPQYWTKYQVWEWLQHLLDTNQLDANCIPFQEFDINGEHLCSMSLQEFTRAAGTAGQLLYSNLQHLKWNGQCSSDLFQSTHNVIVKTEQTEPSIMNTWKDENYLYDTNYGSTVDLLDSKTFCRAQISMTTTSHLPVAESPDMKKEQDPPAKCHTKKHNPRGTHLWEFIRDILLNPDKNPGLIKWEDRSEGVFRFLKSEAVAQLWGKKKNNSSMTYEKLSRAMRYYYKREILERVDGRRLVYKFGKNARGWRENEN
Summed up: as §1

Another test deals with SPI1 (Homo sapiens, UniProt P17947 1-270). In a few lines: as §1
The next test deals with SPIB (Homo sapiens, UniProt Q01892 1-262). In a few lines:
as §1

In the next test the target is T6, ELK3 (Homo sapiens, UniProt P41970 1-407).
T6 sequence: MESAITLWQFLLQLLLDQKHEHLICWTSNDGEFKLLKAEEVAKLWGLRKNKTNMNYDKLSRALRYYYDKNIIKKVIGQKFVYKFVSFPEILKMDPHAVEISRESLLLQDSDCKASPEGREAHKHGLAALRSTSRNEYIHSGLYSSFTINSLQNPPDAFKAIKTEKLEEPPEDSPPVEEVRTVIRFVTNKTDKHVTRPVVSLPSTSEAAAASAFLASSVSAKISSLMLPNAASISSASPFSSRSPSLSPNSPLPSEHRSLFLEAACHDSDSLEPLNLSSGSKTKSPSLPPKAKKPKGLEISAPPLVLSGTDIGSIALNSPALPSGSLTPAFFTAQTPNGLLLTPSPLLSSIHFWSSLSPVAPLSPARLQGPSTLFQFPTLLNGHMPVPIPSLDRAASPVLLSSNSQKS
In a few lines:
as §1

Sequence of SPIB (Q01892 whole entry): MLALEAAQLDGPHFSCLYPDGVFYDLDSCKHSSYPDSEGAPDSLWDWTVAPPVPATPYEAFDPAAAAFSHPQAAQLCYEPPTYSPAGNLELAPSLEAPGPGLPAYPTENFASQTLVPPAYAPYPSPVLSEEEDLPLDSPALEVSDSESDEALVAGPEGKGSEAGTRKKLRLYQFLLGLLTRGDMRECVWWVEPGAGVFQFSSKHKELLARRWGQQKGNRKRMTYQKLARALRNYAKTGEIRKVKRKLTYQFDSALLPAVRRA
Sequence of ELF1 (P32519 whole entry): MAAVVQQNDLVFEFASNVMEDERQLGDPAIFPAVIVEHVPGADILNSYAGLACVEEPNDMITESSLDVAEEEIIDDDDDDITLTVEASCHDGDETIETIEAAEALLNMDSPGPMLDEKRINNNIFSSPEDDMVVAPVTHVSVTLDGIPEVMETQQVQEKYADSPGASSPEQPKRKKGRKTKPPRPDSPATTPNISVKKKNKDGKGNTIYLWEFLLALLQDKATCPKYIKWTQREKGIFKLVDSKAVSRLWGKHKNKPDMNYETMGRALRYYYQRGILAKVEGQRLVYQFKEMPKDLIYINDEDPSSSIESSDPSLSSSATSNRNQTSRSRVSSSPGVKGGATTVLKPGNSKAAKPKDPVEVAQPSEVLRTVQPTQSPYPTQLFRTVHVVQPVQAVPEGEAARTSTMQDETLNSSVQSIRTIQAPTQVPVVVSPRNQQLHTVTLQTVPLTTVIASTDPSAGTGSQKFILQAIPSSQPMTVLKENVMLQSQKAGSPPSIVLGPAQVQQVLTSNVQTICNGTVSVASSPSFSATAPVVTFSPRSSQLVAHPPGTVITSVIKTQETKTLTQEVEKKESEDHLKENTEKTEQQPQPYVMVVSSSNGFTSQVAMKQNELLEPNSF

For CTTCCA, the binding signal with FLI1 was 1.5 fold enrichment (6-mer frequency, TF over GST control); in the test with ELK1 it was 1.42 fold enrichment (6-mer frequency, TF over GST control); with GABPA it was 1.34 fold enrichment (6-mer frequency, TF over GST control); with ERG, 1.47 fold enrichment (6-mer frequency, TF over GST control); in the test with ELF1, 1.39 fold enrichment (6-mer frequency, TF over GST control); with EHF, 1.53 fold enrichment (6-mer frequency, TF over GST control). Also, the binding signal with SPI1 was 1.44 fold enrichment (6-mer frequency, TF over GST control); with SPIB, 1.51 fold enrichment (6-mer frequency, TF over GST control); with ELK3 it was 1.58 fold enrichment (6-mer frequency, TF over GST control).

Regarding TCCTCC, the binding signal with FLI1 is 1.47 fold enrichment (6-mer frequency, TF over GST control); with ELK1, 1.61 fold enrichment (6-mer frequency, TF over GST control); in the test with GABPA it was 1.49 fold enrichment (6-mer frequency, TF over GST control); in the test with ERG, 1.58 fold enrichment (6-mer frequency, TF over GST control); with ELF1, 1.52 fold enrichment (6-mer frequency, TF over GST control); with EHF, 1.61 fold enrichment (6-mer frequency, TF over GST control). Further, the binding signal was 1.68 fold enrichment (6-mer frequency, TF over GST control) with SPI1; 1.6 fold enrichment (6-mer frequency, TF over GST control) with SPIB; 1.55 fold enrichment (6-mer frequency, TF over GST control) with ELK3.

For AAAAGC, the binding signal was 1.16 fold enrichment (6-mer frequency, TF over GST control) with FLI1; 1.13 fold enrichment (6-mer frequency, TF over GST control) in the test with ELK1; 1.14 fold enrichment (6-mer frequency, TF over GST control) with GABPA; 1.24 fold enrichment (6-mer frequency, TF over GST control) with ERG; 1.2 fold enrichment (6-mer frequency, TF over GST control) in the test with ELF1; 1.14 fold enrichment (6-mer frequency, TF over GST control) with EHF. In addition, the binding signal with SPI1 is 1.55 fold enrichment (6-mer frequency, TF over GST control); with SPIB it was 1.23 fold enrichment (6-mer frequency, TF over GST control); with ELK3, 1.15 fold enrichment (6-mer frequency, TF over GST control).

For the sequence TAGTTT, the binding signal was 1.23 fold enrichment (6-mer frequency, TF over GST control) with FLI1; 1.19 fold enrichment (6-mer frequency, TF over GST control) in the test with ELK1; 1.25 fold enrichment (6-mer frequency, TF over GST control) with GABPA; 1.14 fold enrichment (6-mer frequency, TF over GST control) with ERG; 1.22 fold enrichment (6-mer frequency, TF over GST control) with ELF1; 1.21 fold enrichment (6-mer frequency, TF over GST control) with EHF. The binding signal in the test with SPI1 is 1.12 fold enrichment (6-mer frequency, TF over GST control); with SPIB it was 1.13 fold enrichment (6-mer frequency, TF over GST control); with ELK3, 1.23 fold enrichment (6-mer frequency, TF over GST control).

CTCCAC: the binding signal is 1.56 fold enrichment (6-mer frequency, TF over GST control) with FLI1; 1.41 fold enrichment (6-mer frequency, TF over GST control) in the test with ELK1; 1.46 fold enrichment (6-mer frequency, TF over GST control) with GABPA; 1.37 fold enrichment (6-mer frequency, TF over GST control) in the test with ERG; 1.38 fold enrichment (6-mer frequency, TF over GST control) in the test with ELF1; 1.32 fold enrichment (6-mer frequency, TF over GST control) with EHF. Also, the binding signal is 1.55 fold enrichment (6-mer frequency, TF over GST control) with SPI1; 1.32 fold enrichment (6-mer frequency, TF over GST control) in the test with SPIB; 1.54 fold enrichment (6-mer frequency, TF over GST control) with ELK3.

On to CCGTTC, for which the binding signal with FLI1 is 1.32 fold enrichment (6-mer frequency, TF over GST control); in the test with ELK1 it was 1.38 fold enrichment (6-mer frequency, TF over GST control); in the test with GABPA, 1.39 fold enrichment (6-mer frequency, TF over GST control); with ERG, 1.38 fold enrichment (6-mer frequency, TF over GST control); with ELF1, 1.46 fold enrichment (6-mer frequency, TF over GST control); with EHF, 1.5 fold enrichment (6-mer frequency, TF over GST control). For the same sequence, the binding signal in the test with SPI1 is 1.39 fold enrichment (6-mer frequency, TF over GST control); with SPIB, 1.47 fold enrichment (6-mer frequency, TF over GST control); in the test with ELK3, 1.4 fold enrichment (6-mer frequency, TF over GST control).

In the case of TACGCG, the binding signal with FLI1 is 1.12 fold enrichment (6-mer frequency, TF over GST control); in the test with ELK1, 1.14 fold enrichment (6-mer frequency, TF over GST control); in the test with GABPA, 1.24 fold enrichment (6-mer frequency, TF over GST control); in the test with ERG, 1.14 fold enrichment (6-mer frequency, TF over GST control); in the test with ELF1 it was 1.12 fold enrichment (6-mer frequency, TF over GST control); in the test with EHF, 1.06 fold enrichment (6-mer frequency, TF over GST control). The binding signal was 1.12 fold enrichment (6-mer frequency, TF over GST control) in the test with SPI1; 1.13 fold enrichment (6-mer frequency, TF over GST control) with SPIB; 1.28 fold enrichment (6-mer frequency, TF over GST control) with ELK3.
